Most compounds without a hit are left out; they make up all but 22% or so of the library.
CYP2C19 activ: human CYP2C19 activators, primary screen, biochemical, luminescence | Cytochrome P450 2C19 (Homo sapiens), P33261 | recombinant CYP2C19, luciferin-H EGE luminescence; stronger effect = higher value; 0 = fully inhibited enzyme, 1 = untreated enzyme | activation factor at 5 µM | 96,000 tested, under 10 active | AID 1025, 2008;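 active = activation factor of at least 2 at 5 µM in the primary screen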;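 note: 0 = wells with 2.5 mM tranylcypromine and 1 = vehicle-only wells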
Target sequence (P33261 whole entry, looked up): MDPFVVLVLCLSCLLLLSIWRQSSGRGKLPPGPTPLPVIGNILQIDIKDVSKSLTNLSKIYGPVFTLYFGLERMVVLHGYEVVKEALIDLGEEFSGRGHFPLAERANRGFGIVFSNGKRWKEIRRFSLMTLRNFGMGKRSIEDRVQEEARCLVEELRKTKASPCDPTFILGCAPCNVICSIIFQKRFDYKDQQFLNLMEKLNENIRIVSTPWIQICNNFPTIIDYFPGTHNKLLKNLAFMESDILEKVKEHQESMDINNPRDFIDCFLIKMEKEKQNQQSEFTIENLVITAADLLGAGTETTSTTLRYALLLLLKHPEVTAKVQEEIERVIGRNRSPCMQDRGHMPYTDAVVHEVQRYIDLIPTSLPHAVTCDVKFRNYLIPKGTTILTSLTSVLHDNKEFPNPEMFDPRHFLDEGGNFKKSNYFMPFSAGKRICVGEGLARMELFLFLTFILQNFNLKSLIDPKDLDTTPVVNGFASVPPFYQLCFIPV
Measles CPE: compounds protecting cells from measles virus cytopathic effect, primary screen, measles RdRp inhibitor project, single point, MLSMR library, absorbance | Measles virus-infected cells, CPE protection | protection (pct of control), % at 4 µM | hit rate 1.5% among 140,000 | AID 841, 2007; in the data active = protection mostly above about 24%, no sharp cut-off; inactive = mostly below about 26%
CYP2C19 inh: blockers of cytochrome P450 2C19 activity – biochemical, luminescence, ADME assay, primary screen. P33261. CYP2C19 Supersomes, luciferin-H EGE luminescence, 30 min. inhibition, % at 5 µM. hit rate 21% among 96,000. AID 778, 2007;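 active = CYP2C19 inhibition above a set limit at 5 µM in the primary screen, cut at about 50% in these data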;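 note: plate controls were negative control wells for no effect and 2.5 mM tranylcypromine positive control for full effect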
CYP2C9 activ: human CYP2C9 activators, primary screen, biochemical, luminescence; Cytochrome P450 2C9 (Homo sapiens), P11712; recombinant CYP2C9, luciferin-H conversion; stronger effect = higher value; factor 1 = untreated enzyme, 0 = blocked; activation factor at 5 µM; hit rate 1.4% among 96,000; AID 1024, 2008;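 active = activation factor of 2 or more for CYP2C9 at a 5 µM dose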;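 note: 0 = sulfaphenazole-blocked wells and 1 = vehicle-only wells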
CYP2C9 inhib: blockers of cytochrome P450 2C9 activity – biochemical, luminescence, ADME assay, primary screen. P11712. CYP2C9 Supersomes, luciferin-H conversion. inhibition, % at 5 µM. hit rate 20% among 96,000. AID 777, 2007;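 active = blocking of liver enzyme CYP2C9 beyond about 50% at 5 µM, limit read from the data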
* marks the source's active call; other numbers are inactive results.

Cc1ccc(-c2csc3nnc(SCC(=O)N4CCN(Cc5ccccc5)CC4)n23)cc1 was read as CYP2C19 activ 0.4, Measles CPE 2, CYP2C19 inh 57*, CYP2C9 activ 0.3 and CYP2C9 inhib 68*.
`CSc1ccccc1NC(=O)CN(c1cccc(C)c1)S(C)(=O)=O` gave CYP2C19 activ 0.5, Measles CPE 12, CYP2C19 inh 51*, CYP2C9 activ 0.5 and CYP2C9 inhib 53*.
For CC(=O)c1cccc(NC(=O)c2csc(-n3nc(C)cc3C(F)(F)F)n2)c1 the results were CYP2C19 activ 0.5, Measles CPE 8, CYP2C19 inh 51*, CYP2C9 activ 0.4 and CYP2C9 inhib 56*.
For CCOC(=O)C1CCN(C(=O)c2ccccc2NS(=O)(=O)c2ccc(F)cc2)CC1 the results were Measles CPE 8.
Screening CCCC(=O)n1nc(-c2ccco2)nc1SCc1ccccc1 returned CYP2C19 activ 0.9, Measles CPE 15, CYP2C19 inh 5, CYP2C9 activ 1.1 and CYP2C9 inhib -8.
`Cc1onc(-c2ccccc2Cl)c1C(=O)Nc1cccc(-c2nc3ncccn3c2C)c1` gave CYP2C19 activ 0.5, Measles CPE 2, CYP2C19 inh 55*, CYP2C9 activ 0.5 and CYP2C9 inhib 52*.
For O=C1NN(c2ccc(F)c(Cl)c2)C(=O)/C1=C\c1cccc(OC(=O)c2cccs2)c1 the results were CYP2C19 activ 1.2, Measles CPE 8, CYP2C19 inh -17, CYP2C9 activ 0.5 and CYP2C9 inhib 51*.
`O=C(NCc1cccnc1)C1CCCN(S(=O)(=O)c2ccccc2)C1` (stereo not drawn) gave CYP2C19 activ 0.1, Measles CPE 7, CYP2C19 inh 87*, CYP2C9 activ 0.2 and CYP2C9 inhib 83*.
`CCCC(=O)NC(NC(=S)Nc1ccc(N=Nc2ccccc2)cc1)C(Cl)(Cl)Cl` (stereo not drawn) gave Measles CPE 2.
Screening CCc1nc(N(CC)CC)c2oc3ccccc3c2n1 returned Measles CPE 6.
`COc1ccc(-c2cc(C(=O)N/N=C/c3sccc3C)c3ccccc3n2)c(OC)c1` gave CYP2C19 activ 0.3, Measles CPE 5, CYP2C19 inh 65*, CYP2C9 activ 0.1 and CYP2C9 inhib 88*.
For COc1ccc(S(=O)(=O)N(CCCN2CCCC2=O)Cc2cc3c(C)cc(C)cc3[nH]c2=O)cc1 the results were CYP2C19 activ 0.3, Measles CPE 3, CYP2C19 inh 65*, CYP2C9 activ 0.1 and CYP2C9 inhib 94*.
CCOC(=O)N/N=C/c1ccccc1OCc1ccc(Cl)cc1 was read as Measles CPE 3.
For O=C(NC1CCCCNC1=O)c1ccc(Cl)cc1 (stereo not drawn) the results were CYP2C19 activ 1.1, Measles CPE 17, CYP2C19 inh -14, CYP2C9 activ 0.5 and CYP2C9 inhib 52*.
For O=C(CN1C(=O)c2cccc3cccc1c23)N1CCc2ccccc2C1 the results were CYP2C19 activ 0.4, Measles CPE 12, CYP2C19 inh 64*, CYP2C9 activ 1.8 and CYP2C9 inhib -78.
`O=C(c1ccc(Cl)s1)N1CCN(c2nc3ccccc3s2)CC1` gave CYP2C19 activ 0.8, Measles CPE 0, CYP2C19 inh 17, CYP2C9 activ 0.9 and CYP2C9 inhib 14.
`COc1ccc(C(=O)Oc2coc(CSc3nnc(NC(=O)c4cccs4)s3)cc2=O)cc1` gave Measles CPE 3.
For CCOc1ccc2nc(NC(NC(=O)CC)(C(=O)OC)C(F)(F)F)sc2c1 (stereo not drawn) the results were CYP2C19 activ 0.3, Measles CPE 24, CYP2C19 inh 70*, CYP2C9 activ 0.6 and CYP2C9 inhib 44.
For CCOc1ccc(C2CC(c3cccc(OC)c3)Nc3ncnn32)cc1 (stereo not drawn) the results were CYP2C19 activ 0.2, Measles CPE 10, CYP2C19 inh 79*, CYP2C9 activ 0 and CYP2C9 inhib 95*.
Cc1nc2ccc(S(=O)(=O)NCC(=O)N3CCC(C)CC3)cc2s1 was read as CYP2C19 activ 0.5, Measles CPE 6, CYP2C19 inh 50*, CYP2C9 activ 0.9 and CYP2C9 inhib 14.
COc1ccc(-n2nnnc2SCC(=O)Nc2nnn(C)n2)cc1 was read as CYP2C19 activ 1.2, Measles CPE 17, CYP2C19 inh -18, CYP2C9 activ 1.1 and CYP2C9 inhib -11.
`CCCOc1ccc(C(=O)N2CC3(CC(c4cccc(NC(=O)[C@@H]5CCC(=O)N5)c4)=NO3)C[C@H]2C(=O)NC2(C(N)=O)CC2)cc1` (stereo partly drawn) gave CYP2C19 activ 0.8, Measles CPE 0, CYP2C19 inh 16, CYP2C9 activ 1 and CYP2C9 inhib -2.
For O=C(CCc1ccccc1)NC(NC(=S)Nc1cccc(Cl)c1)C(Cl)(Cl)Cl (stereo not drawn) the results were Measles CPE 12.
CSc1nc(SCC(=O)NC(c2ccccc2)c2ccccc2)c2c3c(sc2n1)CN(C)CC3 was read as CYP2C19 activ 0.6, Measles CPE 2, CYP2C19 inh 44, CYP2C9 activ 0.4 and CYP2C9 inhib 57*.
For CCc1nc(NCc2ccc3c(c2)OCO3)c2oc3ccccc3c2n1 the results were CYP2C19 activ 0.5, Measles CPE 16, CYP2C19 inh 52*, CYP2C9 activ 0.1 and CYP2C9 inhib 92*.
Screening N#CC(c1ccc(Cl)cc1)c1nc2ccccc2nc1C(F)(F)F (stereo not drawn) returned CYP2C19 activ 0.5, Measles CPE 3, CYP2C19 inh 52*, CYP2C9 activ 0.7 and CYP2C9 inhib 26.
Cc1[nH]ccc(=O)c1OCc1c(Cl)cccc1Cl was read as CYP2C19 activ 0.9, Measles CPE 17, CYP2C19 inh 12, CYP2C9 activ 0.8 and CYP2C9 inhib 18.
For COC(=O)c1ccccc1NC(=O)NCc1cccnc1 the results were CYP2C19 activ 0.6, Measles CPE 9, CYP2C19 inh 40, CYP2C9 activ 1 and CYP2C9 inhib 4.
COc1ccc(C)cc1NC(=O)CSc1nnc(CC(=O)Nc2cccc(C(F)(F)F)c2)n1C was read as CYP2C19 activ 0.8, Measles CPE 21, CYP2C19 inh 16, CYP2C9 activ 1.2 and CYP2C9 inhib -18.
O=C(N/N=C/C=C/c1ccco1)/C(=C/c1ccccc1)NC(=O)c1ccccc1 was read as Measles CPE 17.
For CN(CC(=O)NCCN1CCN(c2ccccc2)CC1)S(=O)(=O)c1ccc2c(c1)CCC(=O)N2 the results were CYP2C19 activ 1, Measles CPE 12, CYP2C19 inh 3, CYP2C9 activ 0.9 and CYP2C9 inhib 10.
Cc1oc(-c2cccc(Cl)c2)nc1CN1CCCC(C(=O)NC(C)c2ccc3c(c2)OCCO3)C1 (stereo not drawn) was read as CYP2C19 activ 0.1, Measles CPE 8, CYP2C19 inh 87*, CYP2C9 activ 0.2 and CYP2C9 inhib 81*.
`COC(=O)c1ccc(NC(=O)CSc2nnc(-c3ccncc3)n2N)cc1` gave CYP2C19 activ 1, Measles CPE 5, CYP2C19 inh 4, CYP2C9 activ 0.9 and CYP2C9 inhib 9.
